According to PubChem BioAssay (NCI):
Compounds without any hit were thinned out: in the full panel of roughly 83,000, 20% have a hit.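 Growth was measured after 48 h exposure to one concentration of compound in 96-well plates. Values under 10 count as active.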 Unmarked numbers belong to inactive results. Calls of active or inactive are those of the source.

The molecules below were run on HL-60(TB) leukemia (assay: NCI-60 one-dose screen, 48 h (100 = growth as untreated, 0 = no growth, -100 = all killed)). Settings: 10 µM unless noted.

| SMILES | growth |
| --- | --- |
| COc1ncnc2c(-c3ccccc3)cn(COCc3ccccc3)c12 | 53.1% |
| O=C(/C=C\c1cc(Br)ccc1O)/C=C/c1cc(Br)ccc1O | -3.03% (active) |
| N[C@@H](CO)C(=O)O | 106% |
| CCC(CC)n1c(C)cc(=O)n1C(CC)CC | 88% |
| COc1cc(OC)cc(C2C(C#N)=C(N)Oc3c2ccc2ccc(O)cc32)c1 (stereo unspecified) | -23.8% (active) |
| Cc1cc(O)c(C2=NN(c3ccc(S(N)(=O)=O)cc3)C(c3ccccc3Cl)C2)cc1Cl (stereo unspecified) | -30.2% (active) |
| CNCCCNc1ccnc2cc(Cl)ccc12 | -25% (active) |
| CC1=C(N2CCOCC2)C(N2CCOCC2)=C(C)C(=O)C1=O | 97.3% |
| O=C(COc1cccc(/C=C2\COc3ccccc3C2=O)c1)c1ccccc1 | 40.3% |
| COc1ccc2c(c1)c(-c1nc(-c3ccc4ccccc4c3)cs1)cn2C | 85.7% |
| O=[N+]([O-])c1cccc(-c2ncc(-c3ccc(Cl)cc3Cl)[nH]2)c1 | 70.1% |
| CC(c1ccc(-n2cccn2)cc1)c1cnc(N2CCc3ccc(C(N)=O)cc3C2)s1 (stereo unspecified) | 48.9% |
| CC(C)(C#N)c1cc(C(=O)Nc2cc(Nc3ncccc3-c3ncnc4nc[nH]c34)ccc2F)cc(C(F)(F)F)c1 | 35.3% |
| CC1=C(C(=O)Nc2ccc(F)cc2)C(c2ccc(Cl)cc2)C2=C(CC(C)(C)CC2=O)N1 (stereo unspecified) | 104% |
| CS(=O)(=O)c1ccc(NC(=O)c2ccccc2)nc1 | 67.5% |
| COc1ccc(/C=C/C(=O)c2cccc(B(O)O)c2)cc1O | 4.3% (active) |
